From PubChem
Most compounds without a hit are left out; they make up all but 0.85% or so of the library.
Six1-Eya2 blk: Six1/Eya2 interaction inhibition. AlphaScreen GST-Six1/His-Eya2 binding, biochemical; active compounds read low. Q15475+O00167. hit rate 0.56% among 360,000. AID 651725. activity change, % (no concentration beside the values)
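Six1/Eya2 binding was read as AlphaScreen signal after compounds were pinned into GST-Six1 plus His-tagged Eya2 (5X stock 250/500 nM) in pH 8.0 Tris/NaCl/TCEP buffer, beads added, then incubated 1 h, 37 C, dark.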
S-ASM inh: blocks human secretory acid sphingomyelinase | placental ASM, HMU-PC fluorogenic substrate, 60 min | Potency, µM (highest dose often 57.5 µM), hits mostly inhibitors | hit rate 0.006% among 340,000 | AID 504937; active means well fitted inhibition curve with a large enough effect; inconclusive means small, poorly fitted or top-dose-only effect; inactive means no such curve, though single readings can be large or run the other way
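qHTS format. ASM enzyme prepared from human placenta hydrolyses the fluorogenic substrate HMU-PC0 (9 uM final) over 60 min at 37 °C after a 10 min compound preincubation.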
Chronic BCR inh: blocks chronic active B-cell receptor signaling | hit rate 0.05% among 340,000 | AID 493014 | ABC-DLBCL IkBa-CBG/CBR reporter, luminescence ratio, 4 h | Potency, µM (highest dose often 46.1 µM), most hits filed as inhibitors; active means well fitted inhibition curve with a large enough effect in the signal ratio, with a control signal flat, not every such curve was filed as active; inconclusive means small, poorly fitted or top-dose-only effect, or effect the other way, or a change in a side signal; the % refers to the signal ratio
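Doxycycline induced both beetle luciferases in TMD8 lymphoma cells; IKK-driven degradation limits the IkappaBalpha-fused green signal, while red luminescence normalises for cell number and nonspecific effects. Compounds tested up to 46 uM, 4 hrs.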
CtBP-E1A blk: blocks the CtBP interaction with E1A | AlphaScreen GST-E1A/His-CtBP binding, 1536-well; active compounds read low | activity change, % (concentration not given with the values) | hit rate 0.49% among 340,000
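Steps: dispense buffer (Tris pH 8.0, NaCl 300 mM, TCEP 1 mM, BSA, Tween 20); add 5X protein mix (GST-E1A, His-CtBP, 125 nM each); pin 23 nL compound; 2 h at 37 °C, dark; add 5X beads (50 ug/mL); 1 h; read.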
TSHR antag: blocks TSH signaling through the human TSH receptor; P16473; TSHR-expressing cells, TSH-stimulated cAMP HTRF, 2 h; active compounds read low; activity change, negative = inhibition, % at 11.5 µM; hit rate 0.2% among 330,000; AID 504810;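 active means activity change below a set negative limit, meaning inhibition stronger than a set level, cut at about -70% in these data; inconclusive means activity change between two set negative limits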
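Competitive HTRF cAMP read-out (cryptate anti-cAMP antibody, cAMP-d2; 30 min, room temperature) in freshly harvested TSHR cells. Compounds added before TSH at EC80 (4nM final), followed by 2 hours' incubation at 37 deg C.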
Numbers stand for hits; - = inactive; ? = inconclusive; . = no result given. Unless noted, no stated cut-off is given here; in the data, active means activity change below about -65%; inconclusive means mostly about -30% to -63%; inactive means weaker than that.

SMILES	Six1-Eya2 blk	S-ASM inh	Chronic BCR inh	CtBP-E1A blk	TSHR antag
Cc1ccc(Cn2c(SCC(=O)NCc3ccccc3Cl)nc3ccsc3c2=O)cc1	.	.	-	.	.
CCCN1/C(=C2/SC(=S)N(CC)C2=O)C=Cc2ccccc21	-80	?	-	-70	-
Cc1n[nH]c(=S)n(NC(=O)/C=C/C(=O)Nn2c(=S)[nH]nc(C)c2=O)c1=O	-88.3	-	-	?	-
O=C1NCCCC1C(=O)N/N=C/c1ccccc1[N+](=O)[O-] (stereo not drawn)	-	-	-	-	-
Cc1[nH]c2ccccc2c1C(=O)C(=O)NC1CC(=O)N(c2cccc(F)c2)C1 (stereo not drawn)	.	.	-	.	.
O=C(Cc1cccc2ccccc12)N/N=C/c1ccc(Sc2cccc3cccnc23)o1	.	.	?	.	-
CCOC(=O)c1c(N)n(-c2ccccc2CC)c2nc3ccccc3nc12	.	.	-	.	.
Oc1ccccc1N=Nc1nc(-c2ccccc2)c(-c2ccccc2)[nH]1	-67	?	?	?	-
O=C1C(=Cc2ccco2)CCC1=Cc1ccco1	-83.0	-	.	-	.
Cc1ccc(N=Nc2ccc3ccccc3c2O)cc1	-88	-	-	-	-
O=C(Nc1ccc(N2CCN(C(=O)c3ccccc3F)CC2)cc1)c1ncn[nH]1	-72	-	?	?	-
c1ccc(-c2nc(-c3ccncc3)n[nH]2)nc1	-89	-	-	-	-
CN(C(=O)CN1C(=O)/C(=C/c2ccccc2Cl)SC1=S)C1CCS(=O)(=O)C1 (stereo not drawn)	-	-	-	-	-126
CCOc1ccc(C(=O)NCc2ccc3c(c2)CCN3C(=O)c2ccc(C)cc2)cc1OCC	.	.	-	.	.
Cc1ccc(S(=O)(=O)N2CCC(c3ccncc3)CC2)c(C)c1	.	.	-	.	.
O=C(Cn1cc(C(F)(F)F)ccc1=O)N/N=C/c1ccccc1O	?	-	-	-91.2	-
CCc1ccc(OCC(=O)c2c(O)c3ccccc3oc2=O)cc1	-	-	?	-	-
CCOC(=O)C(CC)Sc1c(CC)cnc2c1c(=O)n(C)c(=O)n2C (stereo not drawn)	.	.	-	.	.
Cc1c(Cl)cccc1NC(=O)CSc1nc(=O)[nH]c2c1CCC2	.	.	-	.	.
O=C(CC1N=C2c3ccccc3N=C(SCc3cccc(F)c3)N2C1=O)NCc1ccc2c(c1)OCO2 (stereo not drawn)	.	.	-	.	.
Cc1ccc(/C=N\NC(=O)COc2ccc(C)cc2[N+](=O)[O-])cc1	-	-	-	-	-
O=C(CSc1ccc(-c2ccccn2)nn1)N1CCCC1	-92.0	-	-	-	-
O=C(c1ccc2c(c1)N(Cc1cccc(Cl)c1)C(=O)c1ccccc1S2(=O)=O)N1CCC(Cc2ccccc2)CC1	.	.	-	.	.
CCN1C(=O)/C(=C2\C=Cc3ccccc3N2CC)OC1=S	-	-	.	-	.
CCCCCOC(=O)c1ccc(OC(=O)c2sc3ncn(Cc4cccc(F)c4)c(=O)c3c2C)cc1	.	.	-	.	.
CCOc1ccc2nc(N3CCN(C(=O)c4ccc5c(c4)CCCC5)CC3)sc2c1	.	.	-	.	.
